ELG1 genotox: genotoxicity induction in ELG1-luciferase HEK293T cells; HEK293T ELG1-luciferase reporter, luminescence, 16 h; Potency, µM (highest dose often 46 µM), inactives show top-dose activity change, positive = activation, most hits filed as activators; 330,000 tested, 1.3% active; AID 504466; also: % of control where 0% means no effect; nearly all actives have a fitted effect of over 60% in size
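16 hr compound incubation (37 °C, 5% CO2) of HEK293T cells carrying luciferase-tagged ELG1; luciferase then measured by ONE-Glo luminescence after 30 min at RT.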
SMN2 splice enh: enhancers of SMN2 splice variant expression | HEK293 SMN2-luciferase splicing reporter, luminescence, 30-36 h | Potency, µM (highest dose often 46.1 µM), for inactives: at the highest dose activity change, positive = activation, actives largely listed as activators | 210,000 tested, 2.8% active | AID 1458; also: % of control where 0% means no effect; nearly all actives have a fitted effect of over 55% in size
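HEK293 cells carry an SMN2 minigene-luciferase reporter in which exon 7 inclusion puts luciferase in frame. Cells were seeded at 2000 cells/well, attached for 10-12 hours, then exposed to compounds for 30-36 hours at 37C before ONE-Glo luminescence.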
Rab9 prom act: activators of Rab9 promoter; Huh7 Rab9 promoter-luciferase reporter, luminescence, 24 h; Potency, µM (series often up to 9.22 µM), without a hit: at the highest dose activation, negative = inhibition, hits mostly activators; 320,000 tested, 2.8% active; also: % of control where 0% means no effect; nearly all actives have a fitted effect of over 60% in size
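Cells were plated at 1500 per well in reduced-serum medium with 10% FBS and left 2 h. Compound in DMSO was then added for 24 h at 37 °C. Reporter signal was read by luminescence after 10 min with luciferase detection reagent.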
FLuc counter: counter-screen for miR-21 project: firefly luciferase inhibitors or activators; purified FLuc, Km substrates, luminescence inhibition; Potency, µM (top dose mostly 57.5 µM), inactives show top-dose activity change, negative = inhibition, usual class: inhibitors; 360,000 tested, 6.9% active;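 also: plate controls were vehicle for no effect and reference inhibitor for full effect; nearly all actives have a fitted effect of over 55% in size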
Target sequence (P08659 whole entry, looked up): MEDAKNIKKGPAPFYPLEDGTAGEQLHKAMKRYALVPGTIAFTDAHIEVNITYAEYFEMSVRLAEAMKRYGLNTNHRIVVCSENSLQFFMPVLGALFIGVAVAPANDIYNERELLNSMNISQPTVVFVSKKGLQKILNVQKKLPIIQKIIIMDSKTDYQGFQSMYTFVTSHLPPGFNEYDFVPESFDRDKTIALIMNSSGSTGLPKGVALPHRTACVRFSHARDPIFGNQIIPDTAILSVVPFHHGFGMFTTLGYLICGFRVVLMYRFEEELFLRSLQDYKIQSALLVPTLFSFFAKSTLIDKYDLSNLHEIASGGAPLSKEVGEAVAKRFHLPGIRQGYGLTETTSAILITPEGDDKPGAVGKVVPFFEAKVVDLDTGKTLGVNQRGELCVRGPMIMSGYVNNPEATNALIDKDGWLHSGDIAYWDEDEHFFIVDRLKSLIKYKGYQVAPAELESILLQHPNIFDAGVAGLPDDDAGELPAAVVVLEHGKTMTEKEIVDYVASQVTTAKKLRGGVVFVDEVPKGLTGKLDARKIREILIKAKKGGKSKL
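Biochemical qHTS of compounds, final roughly 60 µM downward over six points, against 10 nM purified firefly luciferase using Km concentrations of substrates (10 uM D-luciferin, 10 uM ATP) in Tris acetate pH 7.5 buffer; luminescence output.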
Luc counter: counter-screen: inhibitors of Kinase-Glo firefly luciferase. Kinase-Glo luciferase, ATP luminescence, 8 min. 200,000 tested, 0.28% active. Q27757. Potency, µM (titrated, usually from 38.3 µM), for the others: top-dose activity change, negative = inhibition, most hits filed as inhibitors; also: % is scaled to controls: 0 for no effect and ±100 for the full control effect; nearly all actives have a fitted effect of over 60% in size
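Luminescence was the read-out, taken after 8-minute incubation at ambient temperature. Luciferase turned over luciferin with 10 uM ATP in imidazole pH 7.2 buffer containing KCl, MgCl2, Tween 20 and BSA.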
NPC1 promoter act: activators of NPC1 promoter | Potency, µM (doses to about 9.22 µM), inactives show at the top dose activation, hits mostly activators | 320,000 tested, 2.4% active | Huh7 NPC1 promoter luciferase reporter, 24 h; also: % of control where 0% means no effect; nearly all actives have a fitted effect of over 60% in size
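NPC1 promoter–luciferase Huh7 cells; 24 h compound; luminescence.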
An asterisk follows results filed as active; ? = inconclusive; . = no result shown; [ ] = remark or other dose. The list is not random: actives were taken first. Their share in the collection is about 7.5%. Calls follow the shape of the dose curve; as a rule, active = well fitted curve in the direction sought with a large enough effect; inconclusive = small, poorly fitted or top-dose-only effect, or another doubt; inactive = no such curve, though single readings can be large; an effect the other way counts as inactive or inconclusive. Potency is read from the fitted curve at half-maximal effect.

SMILES	ELG1 genotox	SMN2 splice enh	Rab9 prom act	FLuc counter	Luc counter	NPC1 promoter act
COc1ccc(Nc2nc(-c3cccc([N+](=O)[O-])c3)nc3ccccc23)cc1	-6%	-31%	-1%	6%	1%	-3%
CCCCN(C(=O)CNC(=O)c1cccs1)C(C(=O)NC1CCCC1)c1ccncc1 (stereo not drawn)	5%	.	-4%	7.6µM*	-5%	0%
CN1CCN(S(=O)(=O)c2ccc(NC(=O)c3ccc(Br)s3)cc2)CC1	4%	12%	-6%	-1%	2%	-3%
O=C(O)C(S)[C@@H](S)C(=O)O (stereo partly drawn)	.	-12%	.	.	-5%	.
CC(=O)N/C(=N\c1nc(C)cc(C)n1)Nc1ccccc1Cl	-9%	.	-2%	1%	.	-5%
Cc1cc2nc(-c3cccc(NC(=O)c4ccc(Br)o4)c3C)oc2cc1C	-3%	-17%	21%	4.3µM*	-12%	26%
Cc1nc2c(sc3nc4c(cc32)COC(C)(C)C4)c(=O)n1Cc1ccccc1	?	-36%	?	24µM*	-2%	26%
COc1cc(O)cc2occ(-c3ccc(O)cc3)c(=O)c12	17%	.	2%	?	.	12%
Cn1nnc(NC(=O)c2cccc(F)c2)n1	5%	-9%	-1%	1%	11%	-3%
CCOc1cccc2cc(-c3cn4cc(C)ccc4n3)c(=O)oc12	?	2.8µM*	0.56µM*	0.12µM*	-7%	0.63µM*
Cc1ccc(-n2ncc3c(Nc4ccc5c(c4)OCCO5)ncnc32)cc1Cl	.	.	.	-18%	.	.
O=C(Nc1ccccc1F)c1ccc(-c2ccccc2)s1	.	?	.	1.5µM*	.	.
c1ccc(CSCc2cn3ccccc3n2)cc1	?	16µM*	1.1µM*	17µM*	-6%	2.8µM*
O=C(NCC1CCCN1S(=O)(=O)c1cccs1)c1cccc(F)c1 (stereo not drawn)	-3%	.	0%	2%	.	-1%
CCN(CC(=O)Nc1ccc(NC(C)=O)cc1)C(=O)c1cccnc1Sc1ccc(C)c(C)c1	4%	.	-6%	?	.	0%
Cc1ccc(NC(=S)NC(=O)C2CCCC2)cc1C	?	.	2.5µM*	11µM*	.	3.2µM*
O=[N+]([O-])c1cccc(N/N=C/c2ccc(N3CCOCC3)cc2)c1	?	.	3.2µM*	11µM*	.	2.8µM*
Cc1[nH]n(C(N)=S)c(=O)c1N=Nc1cc(C(F)(F)F)ccc1Cl	-13%	.	-10%[1.84 µM]	-16%	.	0%
Cc1ccc(NC(=O)CN2CCCCCC2)c(Br)c1	?	11%	4µM*	12µM*	0%	4µM*
CC(C)CCn1cnc2c(oc3nc4c(cc32)CCCC4)c1=O	?	.	0.45µM*	1.7µM*	.	0.5µM*
Cc1cnc(NC(=O)COc2ccccc2)s1	?	11µM*	2.2µM*	11µM*	-3%	2µM*
COc1cccc(C(=O)NNS(=O)(=O)c2ccc(C)cc2)c1	-4%	.	3%	4%	.	-4%
Cc1ccc(N2C(=O)C3C(C2=O)C2C=CC3C23CC3)cc1 (stereo not drawn)	6%	-7%	11%	11µM*	-6%	10%
CCOC(=O)/C(C#N)=C\c1ccc(CC)s1	?	-8%	-11%	11µM*	-3%	25%
Cc1ccc(Cn2ccn(Cc3ccccc3C)c(=O)c2=O)cc1	.	.	.	2%	.	.
O=C(c1cc(COc2ccc3c(c2)CCCC3)on1)N1CCCC1	18µM*	.	4µM*	11µM*	.	2.8µM*
